Assay results published in PubChem BioAssay AID504634 (The Scripps Research Institute Molecular Screening Center, 2011).
Among all 340,000 compounds or so, about 280 (0.082%) were called active. The full list was thinned out, with actives kept by preference. A number with no mark means an inactive call. Cut-off read from the data, not from the text of the source: active = inhibition mostly above about 23% (no sharp cut-off); inactive = mostly below about 18%.

Molecular target: 5-hydroxytryptamine receptor 5A (Homo sapiens) (UniProt P47898)
Experiment: HTR5A inverse agonists in luminescence cell assay, primary screen, counter-screen for OPRM1-OPRD1 heterodimer inverse agonist project, full-deck HTS (AID 504634);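 note: 0% = cells with DMSO and 100% = no-cell wells with DMSO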
Details: HTR5A cell line, inverse agonism, at 9.3 µM, stronger effect = higher value

Chain of 5-hydroxytryptamine receptor 5A (Homo sapiens) (P47898 whole entry, looked up): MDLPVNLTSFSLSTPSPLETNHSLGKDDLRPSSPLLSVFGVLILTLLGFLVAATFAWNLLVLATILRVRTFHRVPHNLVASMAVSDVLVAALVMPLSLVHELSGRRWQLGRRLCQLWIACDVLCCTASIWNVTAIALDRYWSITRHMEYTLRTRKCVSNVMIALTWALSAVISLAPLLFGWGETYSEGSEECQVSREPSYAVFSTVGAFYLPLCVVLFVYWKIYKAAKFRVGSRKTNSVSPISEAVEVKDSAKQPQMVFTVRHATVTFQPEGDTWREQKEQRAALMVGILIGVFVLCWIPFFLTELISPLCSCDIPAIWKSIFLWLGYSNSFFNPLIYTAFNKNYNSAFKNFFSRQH

Row | SMILES | inhibition
1 | CC(C)OC(=O)Cn1nc(C(F)(F)F)c2c1CCCC2 | -22%
2 | CCCCN(CC)C(=O)c1ccccc1Oc1ccccc1 | 4.41%
3 | CCOC(=O)NC(=O)C(=CNc1cccc(OC)c1)C(=O)NC(=O)OCC | 34% (active)
4 | Nc1scc(-c2ccncc2)c1Cl | 4.78%
5 | O=[N+]([O-])/C=C/c1ccc2c(ccn2Cc2ccccc2)c1 | 29.1%
6 | CCCCn1c(N)c(N2CCOCC2)c(=O)n(CC(=O)NCCc2ccccc2)c1=O | -7.42%
7 | CC1(c2ccc3ccccc3c2)NC(=O)N(CC(N)=O)C1=O (stereo not drawn) | 1.06%
8 | CCc1ccc(OCC(=O)N(Cc2ccccc2)C2CCS(=O)(=O)C2)cc1 (stereo not drawn) | 9.5%
9 | COC(=O)N1CN(C(=O)OC)CN(C(=O)OC)C1 | -11.4%
10 | Cc1cc(-c2ccc(S(=O)(=O)N3CCN(c4cccc(C(F)(F)F)c4)CC3)s2)on1 | -11.3%
11 | Cc1ccc(NC(=O)CSc2nc(=O)n(CCN(C)C)c3c2CCCC3)c(C)c1 | 8.38%
12 | COc1ccc(N2CC(C)Cn3c2nc2c3c(=O)n(Cc3ccccc3F)c(=O)n2C)c(OC)c1 (stereo not drawn) | 6.23%
13 | CC(=O)c1ccc(Oc2cc(C)nc(-n3nc(C)cc3C)n2)cc1 | 6.21%
14 | CC(=O)c1cccc(OCc2cc(C(=O)NC(C)Cc3cccnc3)no2)c1 (stereo not drawn) | -3.71%
15 | CN(CCO)S(=O)(=O)c1ccc2c(c1)C(=O)c1cc(S(=O)(=O)N(C)CCO)ccc1-2 | -0.05%
16 | CC(NC(=O)CNC(=O)Cc1cccc2ccccc12)c1ccc(S(N)(=O)=O)cc1 (stereo not drawn) | 2.43%
17 | COc1cc(C(=S)N2CCOCC2)cc(OC)c1OC(=O)c1ccc([N+](=O)[O-])cc1[N+](=O)[O-] | -0.97%
18 | COc1ccccc1C1=CC(=O)CCC1 | 2.76%
19 | COC(=O)C1CCCCN1C(=O)c1ccc(OC2CCN(C(C)=O)CC2)c(OC)c1 (stereo not drawn) | -12.2%
20 | CC(C)(C)n1nnnc1C(c1ccccc1F)N1CCN(C(=O)c2ccco2)CC1 (stereo not drawn) | -20.1%
21 | CC(C)COc1ccc(C(=O)NNC(=O)CCC(=O)c2cccs2)cc1 | 8.1%

Row | SMILES | inhibition
22 | CCC(C(=O)OC)n1cnc2scc(-c3ccc(C)cc3)c2c1=O (stereo not drawn) | 18%
23 | CN(C)CCCNC(=S)N1CCN(c2nc(-c3ccccc3)cs2)CC1 | -13.5%
24 | COc1cc(NC(=O)c2ccc(CNc3c(N4CCCC4)c(=O)c3=O)cc2)cc(OC)c1OC | -11.7%
25 | Cc1noc(C)c1COc1cccc(C(=O)Nc2cccnc2)c1 | 22.3% (active)
26 | O=C(O)c1ccccc1NC(=S)NC(NC(=O)c1ccccc1[N+](=O)[O-])C(Cl)(Cl)Cl (stereo not drawn) | -0.92%
27 | COc1ccc(CNC(=O)C(c2ccc(O)cc2)N(Cc2ccco2)C(=O)c2snc(C(N)=O)c2N)cc1 (stereo not drawn) | 3.12%
28 | CC(NC(=O)c1cccc2ccccc12)c1ccc2c(c1)CCCC2 (stereo not drawn) | -1.12%
29 | Cc1cc(C)n(-c2ccc(Cl)c(C(=O)O)n2)n1 | 39.8% (active)
30 | COc1ccc(NS(=O)(=O)c2cc(NC(=O)c3ccc(S(=O)(=O)N(C)C)cc3)ccc2N2CCOCC2)cc1 | 8.03%
31 | COCCn1c(SCC(=O)Nc2cc(Cl)ccc2OC)nc2c(c1=O)SC(C)C2 (stereo not drawn) | -31.9%
32 | COCCn1c(SCC(=O)Nc2ccc3c(c2)CCC3)nc2ccccc2c1=O | 4.39%
33 | COc1ccc(N(CC(=O)NC2CCCCC2)S(=O)(=O)c2c(C)[nH]c(=O)[nH]c2=O)cc1 | 1.68%
34 | O=P(O)(CP(=O)(c1ccccc1)c1ccccc1)c1ccccc1 | 4.79%
35 | O=C(NC(=S)Nc1cc(C(F)(F)F)ccc1N1CCOCC1)c1ccc(-c2cccc(Cl)c2)o1 | 12.2%
36 | Cc1c(CCC(=O)N[C@@H](CC(C)C)C(=O)O)c(=O)oc2c(C)c3oc4c(c3cc12)CCCC4 | 3.6%
37 | COC(=O)c1ccc(NC(=S)NN2CCOCC2)cc1 | 13.4%
38 | O=C1CC(C(=O)O)NC(=S)N1 (stereo not drawn) | -5.32%
39 | CCNc1nc(NCC)nc(N(C)n2cnnc2)n1 | 13%
40 | CSCCC(NC(=O)COc1ccccc1)C(=O)OCc1ccc(Cl)cc1 (stereo not drawn) | -5.68%
41 | CCSc1nc2sc3c(c2c(=O)n1-c1ccc(C)cc1)CCN(C)C3 | -7.48%
42 | Cc1nnc(SCC(=O)N(C(C)C)C(C)C)nc1C | 7.98%

Row | SMILES | inhibition
43 | CCN(CC(=O)Nc1cc(Cl)ccc1C)C(=O)CSCc1ccc(C)cc1 | -29.4%
44 | COCCCNS(=O)(=O)c1cccc(S(=O)(=O)c2cccc(S(=O)(=O)NCCCOC)c2)c1 | -5.56%
45 | CN(C(=O)CSc1nnc(Nc2ccccc2)s1)C1CCS(=O)(=O)C1 (stereo not drawn) | 16.5%
46 | COc1ccc(S(=O)(=O)N2CCOC2CNC(=O)C(=O)NCc2ccc(F)cc2)cc1 (stereo not drawn) | 7.37%
47 | O=C(O)c1ccc(-n2nc(-c3ccccc3)c3ccccc3c2=O)cc1 | 0.76%
48 | CCc1ccc(NC(=O)CCNS(=O)(=O)c2cccs2)cc1 | -3.72%
49 | O=c1[nH]nc(Cc2ccccn2)c2ccccc12 | 34.8%
50 | Cc1noc(C)c1COc1ccc(C(=O)NCCOc2ccccc2)cc1 | -0.9%
51 | O=C(Nc1ccc2c(c1)C(=O)OC2)Nc1cccc2ccccc12 | -14.2%
52 | CCCS(=O)(=O)N1CCN(C(=O)c2cccs2)CC1 | -3.26%
53 | O=C(O)c1ccc(NS(=O)(=O)c2cccc3nsnc23)cc1 | -11.7%
54 | CCOC(=O)c1c(C)[nH]c(C)c1S(=O)(=O)NCCCc1ccco1 | 16.2%
55 | O=S(=O)(NC1CCCCC1N1CCC(O)CC1)c1ccc(Cl)cc1 (stereo not drawn) | -6.29%
56 | Cc1cccn2c(=O)c(C=O)c(Nc3ccc(S(N)(=O)=O)cc3)nc12 | -18.2%
57 | O=C1C(Cc2ccc(O)cc2)NC(=S)N1Cc1ccccc1 (stereo not drawn) | -7.4%
58 | C=CCN1C=C(C(=O)c2ccccc2)C(=O)CC1 | 6.15%
59 | COc1ccc(-c2nnc(SC(=O)N3c4ccccc4Sc4ccccc43)o2)cc1 | -1.76%
60 | COc1ccc2[nH]c3c(c2c1)CCN1C(=O)C(CC(=O)NCCc2ccccn2)C[C@H](C(=O)N2CCOCC2)[C@@]31C (stereo partly drawn) | 2.62%
61 | CC(C)CCNC(=O)CCNS(=O)(=O)c1ccc(Cl)cc1 | -7.35%
62 | CN1CCN(C2=NCCO2)CC1 | 13.4%
63 | CCCC1NC(=O)NC(C)=C1C(=O)OCC (stereo not drawn) | -17.2%
